From PubChem BioAssay AID1159580 (chemical genetic matrix, 2015)
Out of some 5,500 compounds screened, about 2,000 (36%) were called active. Another 18% or so got no clear call; they are omitted. No stated cut-off is given here; in the data, active means normalized growth mostly below about 0.91 (no sharp cut-off); inconclusive means no clear call, values can overlap the other calls; inactive means mostly above about 0.92. The list shows a part of the results.

Experiment: chemical genetic growth profiling, strain panel (AID 1159580);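 further: tested at 20 µM; growth read once vehicle control cultures reached saturation at 30 °C; 1 = growth at the plate median or of vehicle wells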
Conditions: S. cerevisiae deletion strains, growth OD

Measured: normalized growth

COc1ccc2c(=O)ccoc2c1
inactive: locus YAL013W, strain DEP1, stronger effect = lower value 1.02 | locus YAL021C, strain ccr4, stronger effect = lower value 1.02 | locus YAL026C, strain drs2, stronger effect = lower value 1.02 | locus YAL030W, strain snc1, stronger effect = lower value 1.01 | locus YBL061C, strain skt5, stronger effect = lower value 1.01 | locus YBR009C, strain hhf1, stronger effect = lower value 1.02 | locus YBR021W, strain FUR4, stronger effect = lower value 0.979 | locus YBR023C, strain chs3, stronger effect = lower value 1.02 | locus YBR171W, strain sec66, stronger effect = lower value 1.04 | locus YBR229C, strain ROT2, stronger effect = lower value 1.01 | locus YBR231C, strain swc5, stronger effect = lower value 1.01 | locus YBR279W, strain paf1, stronger effect = lower value 1.02 | locus YCL011C, strain gbp2, stronger effect = lower value 1.02 | locus YCL016C, strain dcc1, stronger effect = lower value 1.02 | locus YCL029C, strain bik1, stronger effect = lower value 1.01 | locus YCL061C, strain MRC1, stronger effect = lower value 1.02 | locus YCL069W, strain vba3, stronger effect = lower value 1.02 | locus YCR088W, strain abp1, stronger effect = lower value 1.03 | locus YDL005C, strain med2, stronger effect = lower value 1.02 | locus YDL035C, strain GPR1, stronger effect = lower value 1 | locus YDL040C, strain nat1, stronger effect = lower value 1.02 | locus YDL074C, strain BRE1, stronger effect = lower value 1.02 | locus YDL101C, strain DUN1, stronger effect = lower value 1.02 | locus YDL134C, strain PPH21, stronger effect = lower value 1.02 | locus YDL185W, strain tfp1, stronger effect = lower value 1.01 | locus YDL192W, strain arf1, stronger effect = lower value 1.01 | locus YDR001C, strain nth1, stronger effect = lower value 1.02 | locus YDR069C, strain doa4, stronger effect = lower value 1.02 | locus YDR101C, strain arx1, stronger effect = lower value 0.995 | locus YDR137W, strain rgp1, stronger effect = lower value 1.03 | locus YDR150W, strain NUM1, stronger effect = lower value 1.03 | locus YDR159W, strain sac3, stronger effect = lower value 1.04 | locus YDR162C, strain NBP2, stronger effect = lower value 1.02 | locus YDR195W, strain ref2 1.08 | locus YDR297W, strain sur2, stronger effect = lower value 1.02 | locus YDR318W, strain mcm21, stronger effect = lower value 0.992 | locus YDR334W, strain swr1, stronger effect = lower value 1.02 | locus YDR335W, strain msn5, stronger effect = lower value 1.02 | locus YDR388W, stronger effect = lower value 1.01 | locus YDR392W, strain spt3, stronger effect = lower value 1.04 | locus YDR502C, strain sam2, stronger effect = lower value 1.01 | locus YEL003W, strain gim4, stronger effect = lower value 1.02 | locus YEL037C, strain rad23, stronger effect = lower value 1.02 | locus YEL061C, strain CIN8 (second series), stronger effect = lower value 1.02 | locus YEL061C, strain CIN8, stronger effect = lower value 1.01 | locus YER015W, strain faa2, stronger effect = lower value 1.03 | locus YER016W, strain bim1, stronger effect = lower value 1.02 | locus YER110C, stronger effect = lower value 1.01 | locus YER111C, strain swi4, stronger effect = lower value 1.01 | locus YER155C, strain BEM2 (second series), stronger effect = lower value 1 | locus YER155C, strain BEM2, stronger effect = lower value 1.02 | locus YER167W, strain BCK2, stronger effect = lower value 1.04 | locus YFR010W, strain ubp6, stronger effect = lower value 1.03 | locus YGL078C, strain dbp3, stronger effect = lower value 1.02 | locus YGL086W, strain mad1, stronger effect = lower value 1.01 | locus YGL167C, strain pmr1, stronger effect = lower value 1.03 | locus YGL173C, strain kem1, stronger effect = lower value 1.02 | locus YGL227W, strain vid30, stronger effect = lower value 1.03 | locus YGL240W, strain doc1, stronger effect = lower value 1.02 | locus YGL248W, strain PDE1, stronger effect = lower value 1.02 | locus YGL253W, strain hxk2, stronger effect = lower value 1.02 | locus YGR078C, strain PAC10, stronger effect = lower value 0.997 | locus YGR135W, strain pre9, stronger effect = lower value 0.978 | locus YGR229C, strain SMI1, stronger effect = lower value 1.04 | locus YGR252W, strain gcn5, stronger effect = lower value 0.825 | locus YHR013C, strain ard1, stronger effect = lower value 1.08 | locus YHR027C, strain rpn1, stronger effect = lower value 1.03 | locus YHR030C, strain SLT2, stronger effect = lower value 1.02 | locus YHR079C, strain IRE1 (second series), stronger effect = lower value 0.998 | locus YHR094C, strain hxt1, stronger effect = lower value 1.01 | locus YHR129C, strain ARP1, stronger effect = lower value 1.01 | locus YHR142W, strain chs7, stronger effect = lower value 1.03 | locus YHR200W, strain rpn10, stronger effect = lower value 0.997 | locus YIL066C, strain RNR3, stronger effect = lower value 1.01 | locus YIL073C, strain SPO22, stronger effect = lower value 1.04 | locus YIL125W, strain kgd1, stronger effect = lower value 1.02 | locus YIR030C, strain dcg1, stronger effect = lower value 1.01 | locus YJL092W, strain hpr5, stronger effect = lower value 1.02 | locus YJL095W, strain BCK1 (second series), stronger effect = lower value 1.02 | locus YJL095W, strain BCK1, stronger effect = lower value 0.991 | locus YJL115W, strain asf1, stronger effect = lower value 1.01 | locus YJL129C, strain trk1, stronger effect = lower value 1.06 | locus YJL134W, strain LCB3, stronger effect = lower value 1.02 | locus YJL154C, strain vps35, stronger effect = lower value 1.03 | locus YJL164C, strain tpk1, stronger effect = lower value 1.03 | locus YJL166W, strain qcr8, stronger effect = lower value 1.02 | locus YJL168C, strain set2, stronger effect = lower value 1.01 | locus YJL187C, strain SWE1 (second series), stronger effect = lower value 1.01 | locus YJL187C, strain SWE1, stronger effect = lower value 1.02
